Outcome data for 40 molecules are collected here from PubChem BioAssay.

For part of these data: Entries with a potency or affinity are not part of this list. Activity calls are given as the source filed them. The rule behind the calls is not given here.

Chain of Plasmodium falciparum protein kinase 6 (PK6, PF3D7_1337100) (Q8IDW1 1-305): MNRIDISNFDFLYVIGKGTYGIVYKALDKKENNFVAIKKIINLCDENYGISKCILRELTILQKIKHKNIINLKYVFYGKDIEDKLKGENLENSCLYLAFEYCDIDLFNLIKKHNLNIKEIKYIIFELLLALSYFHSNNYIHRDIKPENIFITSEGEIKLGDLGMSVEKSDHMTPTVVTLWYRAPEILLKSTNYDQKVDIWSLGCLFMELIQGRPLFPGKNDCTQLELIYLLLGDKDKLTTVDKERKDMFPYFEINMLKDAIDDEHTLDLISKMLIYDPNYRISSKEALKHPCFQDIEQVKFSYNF
Chain of Protein kinase 7 (PK7), Plasmodium falciparum 3D7 (PF3D7_0213400) (Q7YTF7 1-343): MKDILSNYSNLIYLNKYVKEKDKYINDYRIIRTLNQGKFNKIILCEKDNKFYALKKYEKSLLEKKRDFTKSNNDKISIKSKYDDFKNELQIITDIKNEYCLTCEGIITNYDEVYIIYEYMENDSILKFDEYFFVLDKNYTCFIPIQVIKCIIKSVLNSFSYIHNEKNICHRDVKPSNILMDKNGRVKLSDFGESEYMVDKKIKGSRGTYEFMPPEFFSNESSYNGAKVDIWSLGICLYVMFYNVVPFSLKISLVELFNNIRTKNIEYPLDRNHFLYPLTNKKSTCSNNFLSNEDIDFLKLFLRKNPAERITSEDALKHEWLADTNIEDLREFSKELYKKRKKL

One experiment concerns the target Plasmodium falciparum protein kinase 6 (PK6, PF3D7_1337100) (UniProt Q8IDW1). Nature of the experiment: PfPK6 kinase inhibitors, biochemical, TCAMS library (AID 1159586). The settings on record: recombinant PfPK6, Kinase-Glo ATP depletion luminescence.
Take `O=C(Nc1cccc(Cl)c1N1CCOCC1)C(Cl)(Cl)Cl`: the outcome was inactive.
As to `O=S(=O)(c1cccc(F)c1)c1ccc(Nc2ncnc3cc(Br)sc23)cc1Cl`, the result was inactive.
On to `CCOC(=O)c1ccc(NC(=O)Nc2ccc(-c3ccc(-c4nc5ccccc5[nH]4)cc3)cc2)cc1`, for which the result was inactive.
As for `Cc1[nH]c(C)c(-c2ccc(-c3ccccc3F)nc2)c(=O)c1Br`, the outcome was inactive.
Turning to `CCOc1cc(C(=O)NCCCN2CCN(c3cccc(Cl)c3)CC2)ccc1-c1nc2cc(Cl)c(F)cc2[nH]1`, the result was inactive.
As for `CC(C)CCN1CCC(Oc2ccc(NC(=O)c3ccco3)cc2Cl)CC1`, the outcome was inactive.
The same measure, in the same setting: then `Cc1ccc(Nc2ccnc(Nc3ccc(F)c(Cl)c3)n2)cc1O`, with “inactive”.
For the molecule `CCOc1c(CCNCCCCNCCc2ccc3ccccc3c2OCC)ccc2ccccc12`, the outcome was inactive.
Turning to `CC(=O)Oc1cc(C)ccc1C1CCN(CCCCNC(=O)c2ccc(NC(=O)c3ccc(Cl)cc3)cc2)CC1`, the outcome was inactive.
The same measure, in the same setting: the value for `Cc1cc(C)c2[nH]cc(C(=O)O)c(=O)c2c1` was “inactive”; that for `CN1CCC(Oc2ccc(CN3CC[C@H](NC(=O)c4ccc(F)c(F)c4)C3)c3ccccc23)C1` (stereo partly specified) was “inactive”; that for `CC(C)Nc1cc(C(=O)N[C@@H](Cc2ccccc2)[C@H](O)CNC(C)(C)c2cccc(C(F)(F)F)c2)cc(N2CCCCS2(=O)=O)c1` was “inactive”.
The same measure, in the same setting: the value for `COc1ccc2c(NN=Cc3ccccn3)ccnc2c1` was “inactive”; that for `O=C(Nc1ccc(-c2csc3nccn23)cc1)c1ccc(Cl)cc1` was “inactive”; that for `CCOCCCNc1ncc(-c2ccsc2)c(-c2nc(C)cs2)n1` was “inactive”.
Turning to `CCc1c(CCNCCCCCCNCCc2ccccc2)ccc(OC)c1OC`, the outcome was inactive.
Turning to `Nc1nc(N)c2c3c(cnc2n1)CCCC3`, the outcome was inactive.
Turning to `Cc1nc2ccc([N+](=O)[O-])cc2c(=O)n1OCc1ccccc1`, the result was inactive.
With `OCC(c1ccccc1)n1c(COc2ccc(Cl)cc2)nc2c(OCCCN3CCCCC3)cccc21` (stereo unspecified), the result was inactive.
For `COc1ccc2nccc([C@@H](O)CN3CCC(NCc4nc5c([N+](=O)[O-])cccc5[nH]4)CC3)c2c1`, the outcome was inactive.
Take `CCC1(CC)N=C(N)N=C(N)C1c1ccc(Cl)c(Cl)c1` (stereo unspecified): the result was inactive.
Consider `COc1c(C2CCN(CCCCNC(=O)c3ccc(-c4ccc(Cl)cc4)cc3)CC2)ccc2c1C(C)(C)CCC2(C)C`, for which the result was inactive.
As for `CCOC(=O)c1cccc(NC(=O)Nc2cc(C)nc3ccccc23)c1`, the result was inactive.
As for `O=C(Nc1ccc([N+](=O)[O-])cc1)Nc1nc2ccc(Cl)cc2s1`, the outcome was inactive.
For `COc1ccccc1N1CCN(Cc2c(NC(C)=O)sc(C)c2C)CC1`, the outcome was inactive.
`COc1ccc(C=NNc2nc3ccccc3[nH]2)cc1O`: the result was inactive.

Another experiment concerns the target Protein kinase 7 (PK7), Plasmodium falciparum 3D7 (PF3D7_0213400) (UniProt Q7YTF7). Nature of the experiment: inhibition of Plasmodium PK7 catalytic activity – biochemical, TCAMS antimalarial set, Kinase-Glo luminescence (AID 1159587). The conditions noted are these: recombinant PfPK7, Kinase-Glo ATP depletion luminescence.
With `Cc1ccccc1C1CCN(C2CCC(NC(=O)/C=C/c3ccc(C(F)(F)F)cc3)CC2)CC1` (stereo unspecified), the result was inactive.
The same measure, in the same setting: then `Cc1ccoc1C(=O)Nc1ccc(-c2cccc(-c3nc4c(C)cccc4[nH]3)c2)cc1`, with “inactive”; and `CCCNCc1ccc(-c2ccc(CN(C(=O)c3nn(-c4ccccc4)nc3C)C(C)CN(C)C)cc2)nc1` (stereo unspecified), with “inactive”.
In the case of `O=C(Cn1c(CCc2cccc(F)c2F)nc(=O)c2ccccc21)N(Cc1ccc(-c2ccc(C(F)(F)F)cc2)cc1)C1CCN(C2=NCCS2)CC1`, the outcome was inactive.
For `COc1cc2nc(NCCc3ccccc3)nc(NCc3nccs3)c2cc1OC`, the outcome was inactive.
Consider `COc1ccc(-c2ccc(NC(=O)c3cccc(C#N)c3)cc2)cc1CN1CCN(C)CC1`, for which the outcome was inactive.
Regarding `O=C(/C=C/c1cccc2c1OCO2)Nc1ccnc2ccncc12`, the outcome was inactive.
Take `Cc1cc(N2CCN(C)CC2)nc2ccc(NC(=O)Cc3cccc(C(F)(F)F)c3)cc12`: the outcome was inactive.
As to `Nc1nc(N)c2c(ccc3nn(Cc4cccnc4)cc32)n1`, the outcome was inactive.
Still for that read-out and setting: the value for `COc1ccc(-c2ccc(NC(=O)c3cccc(C#N)c3)cc2)cc1CN1CCCC(C(N)=O)C1` (stereo unspecified) was “inactive”.
With `Cc1cc2nc(-c3ccc(C(=O)NCc4ccc(Cl)c(Cl)c4)cc3)[nH]c2cc1C`, the result was inactive.
Same read-out and setting: the value for `O=C(Nc1cccc(Cl)c1Cl)N[C@H]1CCN(CCCCCNC(=O)[C@@H]2C[C@H]2c2ccc(Cl)c(Cl)c2)C1` was “inactive”.
As for `O=C(Nc1ccc(CC(=O)N2CCc3cc(Cl)c(N4CCN(C/C=C/c5ccccc5)CC4)cc32)cc1)Nc1cccc([N+](=O)[O-])c1`, the outcome was inactive.
In the case of `NC1CCCN(Cc2ccc(-c3cccc(-c4nc5ccccc5[nH]4)c3)cc2)C1` (stereo unspecified), the result was inactive.
With `O=C(Nc1cccc(Cl)c1N1CCOCC1)C(Cl)(Cl)Cl`, the result was inactive.
In the case of `O=S(=O)(c1cccc(F)c1)c1ccc(Nc2ncnc3cc(Br)sc23)cc1Cl`, the outcome was inactive.
As to `CCOC(=O)c1ccc(NC(=O)Nc2ccc(-c3ccc(-c4nc5ccccc5[nH]4)cc3)cc2)cc1`, the result was inactive.
Turning to `Cc1[nH]c(C)c(-c2ccc(-c3ccccc3F)nc2)c(=O)c1Br`, the result was inactive.
For `CCOc1cc(C(=O)NCCCN2CCN(c3cccc(Cl)c3)CC2)ccc1-c1nc2cc(Cl)c(F)cc2[nH]1`, the result was inactive.
Same read-out and setting: the value for `CC(C)CCN1CCC(Oc2ccc(NC(=O)c3ccco3)cc2Cl)CC1` was “inactive”.
Regarding `Cc1ccc(Nc2ccnc(Nc3ccc(F)c(Cl)c3)n2)cc1O`, the result was inactive.
For the molecule `CCOc1c(CCNCCCCNCCc2ccc3ccccc3c2OCC)ccc2ccccc12`, the outcome was inactive.
On the same count and under the same terms, then `CC(=O)Oc1cc(C)ccc1C1CCN(CCCCNC(=O)c2ccc(NC(=O)c3ccc(Cl)cc3)cc2)CC1`, with “inactive”.
Same read-out and setting: the value for `Cc1cc(C)c2[nH]cc(C(=O)O)c(=O)c2c1` was “inactive”.
Same read-out and setting: then `CN1CCC(Oc2ccc(CN3CC[C@H](NC(=O)c4ccc(F)c(F)c4)C3)c3ccccc23)C1` (stereo partly specified), with “inactive”.
On to `CC(C)Nc1cc(C(=O)N[C@@H](Cc2ccccc2)[C@H](O)CNC(C)(C)c2cccc(C(F)(F)F)c2)cc(N2CCCCS2(=O)=O)c1`, for which the result was inactive.
Regarding `COc1ccc2c(NN=Cc3ccccn3)ccnc2c1`, the outcome was inactive.
Turning to `O=C(Nc1ccc(-c2csc3nccn23)cc1)c1ccc(Cl)cc1`, the result was inactive.
The same measure, in the same setting: the value for `CCOCCCNc1ncc(-c2ccsc2)c(-c2nc(C)cs2)n1` was “inactive”.
On to `CCc1c(CCNCCCCCCNCCc2ccccc2)ccc(OC)c1OC`, for which the outcome was inactive.
For the molecule `Nc1nc(N)c2c3c(cnc2n1)CCCC3`, the outcome was inactive.
Consider `Cc1nc2ccc([N+](=O)[O-])cc2c(=O)n1OCc1ccccc1`, for which the outcome was inactive.
On the same count and under the same terms, the value for `OCC(c1ccccc1)n1c(COc2ccc(Cl)cc2)nc2c(OCCCN3CCCCC3)cccc21` (stereo unspecified) was “inactive”; that for `COc1ccc2nccc([C@@H](O)CN3CCC(NCc4nc5c([N+](=O)[O-])cccc5[nH]4)CC3)c2c1` was “inactive”.
Take `CCC1(CC)N=C(N)N=C(N)C1c1ccc(Cl)c(Cl)c1` (stereo unspecified): the outcome was inactive.
As for `COc1c(C2CCN(CCCCNC(=O)c3ccc(-c4ccc(Cl)cc4)cc3)CC2)ccc2c1C(C)(C)CCC2(C)C`, the outcome was inactive.
On to `CCOC(=O)c1cccc(NC(=O)Nc2cc(C)nc3ccccc23)c1`, for which the outcome was inactive.
In the case of `O=C(Nc1ccc([N+](=O)[O-])cc1)Nc1nc2ccc(Cl)cc2s1`, the outcome was inactive.
As to `COc1ccccc1N1CCN(Cc2c(NC(C)=O)sc(C)c2C)CC1`, the outcome was inactive.
On to `COc1ccc(C=NNc2nc3ccccc3[nH]2)cc1O`, for which the result was inactive.
